Results with a measured potency or affinity are listed apart.
Columns and labels:
Klebsiella pneumoniae = conditions: Concentration 32 ug.mL-1;; ASSAY_TEST Inhibition of Bacterial Growth; detection method Absorption (OD600); MEDIA CAMHB; plate type 384well; NBS; CORNING #3640; time 18 hr
Candida albicans = conditions: Concentration 32 ug.mL-1; ASSAY_TEST Inhibition of Fungal Growth; detection method Absorption (OD530)
Cryptococcus neoformans = conditions: Concentration 32 ug.mL-1; ASSAY_TEST Inhibition of Fungal Growth; detection method Resazurin; Absorption (OD600-OD570); plate type 384well; NBS; CORNING #3640

Structure (SMILES) | Inhibition (Klebsiella pneumoniae) | Inhibition (Candida albicans) | Inhibition (Cryptococcus neoformans)
Cc1ccc(Sc2nccn3c(=O)n(CC(=O)Nc4cc(Cl)ccc4C)nc23)c(C)c1 | -1.75% | 4.75% | -16.92%
O=C(CSc1nc2ccccc2n2c(-c3ccccc3)nnc12)Nc1ccc(Br)cc1 | 12.64% | 10.16% | -26.76%
Cc1ccccc1CSc1nnc2c(=O)n(-c3ccc(F)cc3)ccn12 | 9.44% | 1.51% | -10.33%
Cc1cccc(Oc2nc3ccccc3n3c(=O)n(CC(=O)NCc4ccco4)nc23)c1C | 3.72% | 36.74% | -27.2%
COc1cccc(CNC(=O)CSc2nnc3c(=O)n(-c4ccc(F)cc4)ccn23)c1OC | 1.04% | 2.96% | -5.56%
Cc1nnc2ccc(S(=O)(=O)N(Cc3ccccc3F)c3cc(F)cc(F)c3)cn12 | -4.61% | 2.54% | -9.43%
COc1ccc(-n2ccn3c(=O)n(Cc4ccccc4Cl)nc3c2=O)cc1Cl | 3.5% | 1.04% | 0.74%
COC(=O)c1ccc(NC(=O)Cn2nc3ccc(S(=O)(=O)c4ccccc4)nn3c2=O)cc1 | 3.88% | 1.43% | -5.62%
CSc1cccc(NC(=O)Cn2nc3c(Oc4cc(C)cc(C)c4)nccn3c2=O)c1 | 7.88% | 2.48% | -9.76%
Cc1cc(F)ccc1NC(=O)Cn1nc2c(SCc3ccc(Cl)cc3)nccn2c1=O | 8.05% | 13.65% | -20.69%
CSc1ccc(CNC(=O)Cn2nc3c(Oc4ccc(C)cc4)nccn3c2=O)cc1 | -2.38% | 4.95% | -4.29%
COc1ccccc1-n1ccn2c(SCC(=O)Nc3ccc(C)cc3C)nnc2c1=O | 11.64% | 2.45% | -10.8%
Cc1ccc(-n2ccn3c(SCC(=O)c4c[nH]c5ccccc45)nnc3c2=O)cc1C | 9.4% | 3.27% | -5.1%
Cc1ccc(NC(=O)Cn2c(=O)c3nnc(C(C)C)n3c3ccccc32)cc1 | 2.07% | 1.19% | -10.22%
O=c1c2sccc2n2c(=O)n(Cc3c(F)cccc3Cl)nc2n1CCc1ccccc1 | 4.07% | 1.94% | -23.82%
Cc1ccc(-c2cc3c4nn(CC(=O)NCc5ccccc5)c(=O)n4ccn3n2)cc1C | 9.36% | 4.46% | -12.84%
COc1ccc(-c2cc3c4nn(CC(=O)Nc5c(C)cc(C)cc5C)c(=O)n4ccn3n2)cc1 | 6.07% | -1.73% | -15.2%
CCc1nnc2c(S(=O)(=O)N(Cc3cccc(OC)c3)c3ccc(F)cc3)cccn12 | -0.6% | 3.42% | -6.42%
CCCCOc1ccc(-c2cc3c4nnc(SCC(=O)NCc5ccc(OC)cc5)n4ccn3n2)cc1 | 6.37% | 17.75% | -16.44%
O=C(Cn1nc2c(Oc3ccccc3)nccn2c1=O)Nc1ccc(F)cc1F | 0.94% | -1.91% | -7.74%

Structure (SMILES) | Inhibition (Klebsiella pneumoniae) | Inhibition (Candida albicans) | Inhibition (Cryptococcus neoformans)
Cc1cccc(Oc2nccn3c(=O)n(CC(=O)N4CCN(c5ccc(F)cc5)CC4)nc23)c1C | 7.83% | -1.43% | -7.63%
CCc1ccccc1Sc1nccn2c(=O)n(CC(=O)Nc3ccc(C)cc3C)nc12 | 5.62% | 1.23% | -14.18%
Cc1ccc(-c2ccc3nnc(CCC(=O)NCc4ccc(C(C)C)cc4)n3n2)cc1C | 10.51% | 5.56% | -18.09%
CC(C)c1ccc(NC(=O)CSc2nnc3c(=O)n(-c4ccccc4)ccn23)cc1 | 7.22% | -0.59% | -12.85%
O=C(CSc1nc2ccccc2n2cnnc12)N1CCN(c2ccc(F)cc2)CC1 | 8.82% | 1.33% | 6.24%
O=C(NCc1ccccc1)c1ccc2nn(CC(=O)N3CCN(c4ccc(F)cc4)CC3)c(=O)n2c1 | -0.37% | 5.32% | -7.39%
Cc1ccc(CNC(=O)Cn2nc3ccc(SC4CCCCC4)nn3c2=O)cc1 | 11.36% | 13.29% | -15.57%
CCCn1c(=O)c2sccc2n2c(CCC(=O)NCCC34CC5CC(CC(C5)C3)C4)nnc12 | 9.89% | 5.72% | -25.69%
Cc1cc2nn(CC(=O)Nc3cccc(F)c3)c(=O)n2c(Nc2ccc(F)c(C)c2)n1 | 7.53% | 6.76% | -7%
CCCCOc1ccc(-c2cc3c4nnc(SCC(=O)Nc5ccc(F)cc5)n4ccn3n2)cc1 | 3.87% | -1.37% | -16.65%
O=c1c2nnc(SCc3cccc(F)c3)n2ccn1-c1ccc(Br)cc1 | 8.43% | 4.16% | -10.68%
CCOc1ccc(N(Cc2ccc(F)cc2)S(=O)(=O)c2ccc3nncn3c2)cc1 | 4.23% | 3.15% | -3.72%
COc1ccc(NC(=O)c2ccc3nn(CC(=O)Nc4cccc(OC)c4)c(=O)n3c2)cc1 | 8.13% | 4.49% | -9.24%
COc1cccc(-n2ccn3c(SCc4cccc(Cl)c4)nnc3c2=O)c1 | 8.66% | 0.25% | -7.39%
CC(C)n1c(=O)c2ccc(C(=O)NC3CCCC3)cc2n2c(=O)n(Cc3cccc(C(F)(F)F)c3)nc12 | 13.79% | 1.19% | -23.89%
Cc1ccc(-c2cc3c4nn(CC(=O)Nc5ccccc5Br)c(=O)n4ccn3n2)cc1C | 18.24% | -0.22% | -11.06%
COC(=O)c1cccc(NC(=O)Cn2nc3c(N4CCCCCC4)nccn3c2=O)c1 | 3.15% | 2.05% | -12.46%
COc1ccc(NC(=O)Cn2nc3cc(C)nc(Nc4ccc(F)c(C)c4)n3c2=O)cc1 | 10.41% | 4.68% | -7.34%
COC(=O)c1cccc(NC(=O)Cn2nc3c(SCc4ccc(Cl)cc4)nccn3c2=O)c1 | 6.22% | 27.78% | -15.7%
CC(C)CCn1c(=O)c2ccc(C(=O)NC3CCCCC3)cc2n2c(=S)[nH]nc12 | 1.69% | 2.77% | -13.59%

Structure (SMILES) | Inhibition (Klebsiella pneumoniae) | Inhibition (Candida albicans) | Inhibition (Cryptococcus neoformans)
COC(=O)c1ccc(NC(=O)CSc2nnc3c4cc(-c5ccc(OC)cc5)nn4ccn23)cc1 | 13.79% | 0.37% | -25.69%
Cc1cc(C)cc(Nc2nc(C)cc3nn(CC(=O)N(C)c4cccc(C)c4)c(=O)n23)c1 | 7.61% | 2.11% | -3.53%
CCOc1ccccc1NC(=O)Cn1nc2c(Oc3ccccc3)nccn2c1=O | 5.91% | 2.77% | -10.21%
O=C(Cn1nc2ccc(-c3ccccc3)nn2c1=O)N1CCN(c2ccc(F)cc2)CC1 | 3.94% | -0.37% | -5.73%
Cc1cc(C)cc(Nc2nc(C)cc3nn(CC(=O)Nc4ccc(C)c(F)c4)c(=O)n23)c1 | 19.17% | 3.06% | -10.1%
CCc1ccccc1NC(=O)Cn1c(=O)c2nnc(C(C)C)n2c2ccccc21 | -2.33% | 1.4% | -16.86%
Cc1ccc(Oc2nccn3c(=O)n(CC(=O)Nc4ccc(F)cc4F)nc23)cc1 | 1.97% | 0.56% | -6.68%
O=C(CSc1nnc2c(=O)n(-c3ccccc3)ccn12)Nc1ccc(F)cc1 | 3.51% | 4.29% | -7.32%
CC(C)Sc1ccc2nn(CC(=O)Nc3ccc(Cl)cc3F)c(=O)n2n1 | 7.97% | 16.98% | -18.57%
Cc1ccc(-n2ccn3c(=O)n(Cc4ccccc4F)nc3c2=O)cc1C | 7.33% | 0.26% | -12.8%
CCc1nnc2c(=O)n(CC(=O)Nc3ccc4c(c3)OCCO4)c3ccccc3n12 | 1.64% | 13.49% | -11.52%
COc1ccc(NC(=O)Cn2nc3ccc(SC(C)(C)C)nn3c2=O)cc1OC | 16.54% | -0.86% | -14.12%
O=C(Cn1nc2ccc(Sc3ccccc3)nn2c1=O)N1CCN(c2ccc(F)cc2)CC1 | 5.94% | 0.64% | -5.51%
O=C(Cn1nc2ccc(SCc3ccc(Cl)cc3)nn2c1=O)Nc1cccc(F)c1 | -5.89% | 31.36% | -11.95%
O=C(CSc1nnc2c(=O)n(-c3ccccc3)ccn12)NCc1ccc(Cl)cc1 | 5.95% | -0.29% | -12.48%
O=C(Cn1nc2c3cc(-c4ccc(F)cc4)nn3ccn2c1=O)NCc1ccccc1Cl | 7.72% | 20.13% | -27.16%
COc1ccc(NC(=O)Cn2nc3nc(Nc4ccc(F)cc4)ccn3c2=O)cc1F | 11.34% | 0.24% | -11.45%
CCc1nnc2c(SCC(=O)Nc3ccc(C(=O)OC)cc3)nc3ccccc3n12 | 5.41% | 4.91% | -21.71%
Cc1ccc(-c2ccc3nn(CC(=O)Nc4ccccc4)c(=O)n3n2)cc1C | 3.8% | -1.46% | -10.8%
COC(=O)c1ccc(NC(=O)Cn2nc3c(Oc4cccc(OC)c4)nccn3c2=O)cc1 | 5.51% | 12.96% | -6.09%

From ChEMBL document CHEMBL4513146, “CO-ADD screening of Karazin Kharkiv National University (Ukraine) compounds”
